In PubChem BioAssay (NCI):
The panel holds about 83,000 compounds, 20% with a hit somewhere; the sample as a whole holds those more often.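 Method: cells in 96-well plates; compound added at one concentration; 48 h incubation; percent growth measured; values under 10 scored active.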 Unmarked numbers belong to inactive results. Activity calls are given as the source filed them.

What was measured:
Assay in all cases: NCI-60 one-dose screen, 48 h (100 = growth as untreated, 0 = no growth, -100 = all killed)
RPMI-8226 leukemia = details: 10 µM unless noted
OVCAR-8 ovarian = details: 10 µM unless noted
OVCAR-5 ovarian = details: 10 µM unless noted
OVCAR-4 ovarian = details: 10 µM unless noted
SK-OV-3 ovarian = details: 10 µM unless noted
IGROV1 ovarian = details: 10 µM unless noted
OVCAR-3 ovarian = details: 10 µM unless noted
HS 578T breast = details: 10 µM unless noted
NCI/ADR-RES ovarian = details: 10 µM unless noted
T-47D breast = details: 10 µM unless noted
BT-549 breast = details: 10 µM unless noted
MDA-MB-435 melanoma = details: 10 µM unless noted
SW-620 colon = details: 10 µM unless noted
MCF7 breast = details: 10 µM
HCT-116 colon = details: 10 µM unless noted
HCC-2998 colon = details: 10 µM unless noted
KM12 colon = details: 10 µM unless noted

SMILES	growth (RPMI-8226 leukemia)	growth (OVCAR-8 ovarian) [%]	growth (OVCAR-5 ovarian)	growth (OVCAR-4 ovarian)	growth (SK-OV-3 ovarian) [%]	growth (IGROV1 ovarian)	growth (OVCAR-3 ovarian)	growth (HS 578T breast)	growth (NCI/ADR-RES ovarian)	growth (T-47D breast) [%]	growth (BT-549 breast)	growth (MDA-MB-435 melanoma)	growth (SW-620 colon)	growth (MCF7 breast)	growth (HCT-116 colon)	growth (HCC-2998 colon)	growth (KM12 colon)
NC1(N2SC(S)=C3CCCC=C32)CCCCC1	95.8%	107	104%	107%	100	93.6%	107%	103%	104%	84.5	118%	107%	99.3%	95.4%	98.4%	101%	102%
COC(=O)C1(C)COP(=O)(Nc2ccc(OC)cc2)OC1 (stereo unspecified)	97.7%	101	108%	108%	108	108%	107%	106%	99.5%	93.1	98.4%	105%	108%	99.5%	95.3%	94.1%	103%
CCC1=C[C@]2(C3CC(=O)N(c4ccccc4)C3=O)CC(C(C)(C)C)C[C@@H]2[C@@H]2C(=O)N(c3ccccc3)C(=O)[C@H]12 (stereo partly specified)	59.7%	85.5	88.7%	89.4%	88.6	90.8%	86%	83%	91.3%	70.5	86.5%	85.9%	88.4%	80.7%	68.1%	103%	85.9%
COc1cc(/C=C/C(=O)c2c(C)nc3ccccc3c2/C=C/c2ccccc2)cc(OC)c1OC	-27.3% (active)	11.6	7.55% (active)	40.8%	59.3	2.87% (active)	-35.9% (active)	24.7%	8.09% (active)	13.3	6.8% (active)	3.78% (active)	0.233% (active)	13.7%	-81.8% (active)	6.52% (active)	-5.07% (active)
Cc1ccc(F)cc1NC(=O)c1cc(Cl)ccc1Nc1ccccc1	32.2%	27.3	70.2%	51.6%	82.8	71%	53.4%	90.4%	40.1%	37.1	86.2%	59.5%	57.5%	29.7%	30.9%	28.2%	37.1%
CC1=C(C(=O)OCC2CCN(C(=O)OC(C)(C)C)CC2)[C@H](c2cccc(C#N)c2)C2=C(CC(C)(C)CC2=O)N1	41.5%	46.9	75.9%	61.7%	84	47.8%	58.3%	61.7%	50.6%	69.8	65%	50.3%	37.2%	40.8%	26.9%	70.8%	42.4%
CCOC(=O)C1=C(C)N=c2s/c(=C\c3ccccc3O)c(=O)n2C1c1ccc(OC)c2ccccc12 (stereo unspecified)	-15.1% (active)	13.2	51.6%	38.6%	61.7	16.3%	10.1%	10.4%	48.3%	23.3	60.3%	-76.6% (active)	-78.2% (active)	-75.4% (active)	11.6%	-86.7% (active)	8.88% (active)
CCCC(=O)CC(C)=O.CCCC(=O)CC(C)=O.[Cu]	102%	93.1	117%	113%	77.3	103%	116%	110%	101%	77.1	111%	109%	106%	92.4%	95.9%	102%	102%
COc1ccc(/C=C2\N=C(c3ccccc3)N(c3ccc(-c4nc5ccc(C)cc5s4)cc3)C2=O)cc1	69.3%	92	84.7%	64.6%	94.2	58.6%	72.2%	102%	93.6%	54.1	92.8%	86.9%	101%	77.1%	85.9%	96%	72.1%
COc1cc(C2C(C#N)=C(N)OC3=C2C(=O)c2ccccc2C3=O)cc(OC)c1OC (stereo unspecified)	18.5%	17.4	44%	74.1%	29.9	47.7%	3.34% (active)	8.28% (active)	70.5%	67.3	41.4%	-19.7% (active)	21.5%	18.9%	19.1%	30.4%	13.1%
O=C1c2ccc3c4c(ccc(c24)C(=O)N1CCCCO)C(=O)N(CCCCO)C3=O	16.8%	75.4	106%	42.4%	85.1	86.2%	32.9%	78.2%	82.2%	87.3	63.5%	3.2% (active)	10.6%	28.2%	28.4%	97.2%	95.3%
CCN1C(=O)N(CC)C2Nn3c(s/c(=C4\C(=O)N(C(C)C)c5ccccc54)c3=O)=NC21 (stereo unspecified)	23.3%	39.9	64%	35.2%	35.5	49.5%	19.4%	60.1%	7.07% (active)	27.9	27.7%	1.02% (active)	32.4%	9% (active)	6.5% (active)	34.6%	28.5%
COc1ccc(Nc2nc(N/N=C/c3ccc(O)cc3)nc(Nc3ccc([N+](=O)[O-])cc3)n2)cc1	99.7%	100	109%	111%	112	121%	124%	110%	109%	109	114%	116%	112%	97.4%	105%	102%	121%
O=C(Nc1nc2c(s1)CCc1c-2c(Br)n(Cc2ccccc2)c1Br)c1ccccc1	63.2%	45.4	79.9%	-3.77% (active)	57.2	18.8%	62.3%	47.9%	61.8%	46.4	52.8%	56.1%	69.2%	51.5%	69.9%	99.1%	65.5%
Cc1ccc2[nH]c(=O)cc(-n3nncc3Cn3c4ccccc4c4ccccc43)c2c1	109%	94.9	104%	98.7%	91.4	103%	101%	88.4%	99.5%	106	96.6%	100%	97.9%	99.5%	97.8%	101%	103%
Cc1ccc(Nc2nc(N)c3ccccc3n2)cc1Cl	24%	57.8	75.5%	55.7%	80.4	57.3%	63.5%	101%	45.5%	58.1	85.8%	92.1%	67.7%	68.7%	28.8%	51.6%	56%
COc1ccc(Br)c(/C=C2\SC(=Nc3ccc(O)cc3)NC2=O)c1	51.7%	98	104%	83%	89.9	94.3%	102%	86.5%	106%	68.5	83.5%	87.2%	104%	70.4%	98.7%	109%	84.2%
COc1ccc(-c2nsc3c2NC(=O)CC3c2cccc(OC)c2)cc1 (stereo unspecified)	12.1%	45.9	52.9%	39.9%	14.2	45.5%	-18.6% (active)	28.5%	32.4%	35.2	39.6%	-30.6% (active)	27.2%	18.3%	29%	57.4%	36.2%
